Screening data (PubChem)
GCN5L2 inh: blocks human GCN5L2 histone acetyltransferase. Q92830. GCN5L2 HAT assay, ThioGlo1 CoA-SH fluorescence. Potency, µM (titrated, usually from 58.9 µM), for inactives: at the highest dose activity change, negative = inhibition, most hits filed as inhibitors. 390,000 tested, 0.21% active; note: % is set by controls: 0 for no effect and ±100 for the full control effect
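GCN5L2 (20nM final) in 50mM HEPES, 0.1mM EDTA pH 7.5, 0.01% Tween-20 was preincubated 15 min at room temperature with compound, then given ThioGlo1 (50uM), H3(1-25) peptide (75uM) and acetyl-CoA (70uM); CoA-thiol fluorescence (Ex340/Em540) was read at 0 and 20 min.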
Mito fusion yeast: blocks mitochondrial division or promotes mitochondrial fusion; AID 485298; Potency, µM (top dose mostly 46.1 µM), inactives show at the top dose growth rescue (activation), usual class: activators; 320,000 tested, 0.23% active; S. cerevisiae fusion-defective mutant growth rescue, CellTiterGlo 48 h; note: % of control where 0% means no effect; nearly all actives have a fitted effect of over 45% in size
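Growth-rescue viability read-out: after 48 h at the non-permissive 37C in glycerol/ethanol YPEG, yeast mitochondrial fusion mutants are measured by CellTiterGlo luminescence; compounds (23 nl pinned per well) restoring growth score as division inhibitors or fusion activators.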
PLK1 PBD block: blocks phosphopeptide binding to human PLK1 polo-box domain. P53350. Plk1 PBD binding of FITC phosphopeptide, fluorescence polarization. Potency, µM, without a hit: max response, negative = inhibition, hits mostly inhibitors. 360,000 tested, 2.8% active; note: series mostly up to about 57 µM; % is set by controls: 0 for no effect and ±100 for the full control effect; nearly all actives have a fitted effect of over 65% in size
VDR inh: vitamin D3 receptor (human) inhibition; VDR-SRC2-3 peptide fluorescence polarization, 2 h; 400,000 tested, 0.93% active; Potency, µM, for inactives: max response, negative = inhibition, hits mostly inhibitors; P11473; note: % is set by controls: 0 for no effect and ±100 for the full control effect
Target sequence (P11473 whole entry, looked up): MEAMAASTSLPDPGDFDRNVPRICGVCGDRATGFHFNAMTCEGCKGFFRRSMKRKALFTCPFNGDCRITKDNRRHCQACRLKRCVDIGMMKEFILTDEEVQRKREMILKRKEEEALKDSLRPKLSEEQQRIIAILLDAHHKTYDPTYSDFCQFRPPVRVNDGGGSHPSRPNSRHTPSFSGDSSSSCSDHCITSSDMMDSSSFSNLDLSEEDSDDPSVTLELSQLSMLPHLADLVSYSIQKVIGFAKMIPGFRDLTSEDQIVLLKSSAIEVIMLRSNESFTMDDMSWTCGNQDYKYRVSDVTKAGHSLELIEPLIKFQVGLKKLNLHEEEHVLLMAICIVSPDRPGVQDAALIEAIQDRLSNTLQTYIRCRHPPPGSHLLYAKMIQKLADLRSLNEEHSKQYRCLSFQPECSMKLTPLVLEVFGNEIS
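After 23 nl compound addition and a short centrifugation, plates sat for 2 hours at ambient temperature; polarization of fluorescence then indicated loss of VDR binding to peptide SRC2-3.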
GLS inhibitor: glutaminase GLS (human) inhibition. O94925. GLS enzymatic activity, qHTS titration. Potency, µM (highest dose often 45.5 µM), without a hit: top-dose activity change, negative = inhibition, actives largely listed as inhibitors. 410,000 tested, 0.21% active. AID 624170; note: % is set by controls: 0 for no effect and ±100 for the full control effect
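hKGA in 45 mM KH2PO4 pH 8.2, 0.02% Tween-20 with pin-transferred compounds; 1 mM L-glutamine (stock) plus glutamate oxidase/HRP/Amplex Red coupling added. Fluorescence read initially and after 30 min at RT.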
PKM2 act: increases activity of human pyruvate kinase M2; purified PKM2, Kinase-Glo ATP luminescence, activation; response scale: 0% is enzyme alone, no compound; Potency, µM (series often up to 57.5 µM), for inactives: at the highest dose activation, usual class: activators; 260,000 tested, 0.34% active; AID 1631; note: % is set by controls: 0 for no effect and ±100 for the full control effect; nearly all actives have a fitted effect of over 55% in size
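Purified hPK-M2 (>95%) run at intermediate activity with 0.1 mM ADP and 0.5 mM PEP in 50 mM imidazole pH 7.2, KCl, MgCl2; 1 h room temperature. ATP formed read by Kinase-Glo luminescence; normalized to uninhibited and no-enzyme controls.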
Starred values were filed as active, the others as inactive; u = inconclusive; x = no result shown; [ ] = dose if it differs, or a comment. A selection: hits, their analogues and other compounds. The true share with any hit is near 3.4%. Calls come from the whole dose curve; as a rule, active = well fitted curve in the direction sought with a large enough effect; inconclusive = small, poorly fitted or top-dose-only effect, or another doubt; inactive = no such curve, though single readings can be large; an effect the other way counts as inactive or inconclusive. Potency is the fitted concentration of half-maximal effect.

SMILES	GCN5L2 inh	Mito fusion yeast	PLK1 PBD block	VDR inh	GLS inhibitor	PKM2 act
O=c1cc(O)n(C2CCCCCC2)c(=O)[nH]1	9.4%	-4.9%	-19.1%	u	-1.5%	x
Cn1nccc1/C=C(/C#N)S(=O)(=O)c1ccccc1	-13.1%	-0.1%	10.6µM*	u	-7.4%	3.1%
N#CCCN(C(=O)COC(=O)c1ccc2c(=O)n3c(nc2c1)CCC3)c1ccccc1	u	-12.3%	u	u	-14.2%	-7.4%
CC1CN(C(=O)c2nn(C)cc2[N+](=O)[O-])CC(C)O1 (stereo not given)	-1.9%	4.5%	11.9µM*	-6.7%	27.9%	0.5%
O=C1S/C(=C/c2ccc(N3CCOCC3)o2)C(=O)N1Cc1ccc(F)cc1	0.0%	0.0%	35.7%	u	-27.1%	2µM*
CCCOc1ccc(C2=CSC3=NCCN23)cc1[N+](=O)[O-]	-2.8%	-42.9%	29.9µM*	u	19.9%	x
O=C1C(=O)c2ccccc2C(O)=C1CC=C(Cl)Cl	x	x	-8.3%	-28.7%	19.7%	x
CCN1C(=O)CC(Sc2ccccc2C(=O)O)C1=O (stereo not given)	-3.5%	-4.8%	-3.1%	-5.2%	3.7%	5.0%
O=C(Cc1ccccc1)N/N=C/c1ccc2c(c1)OCO2	-0.5%	10.4%	-18.2%	-3.1%	1.6%	x
CCOc1ccc(NC(=S)N2CCC(NC(=O)c3ccccc3C)CC2)cc1	3.7%	-8.0%	-2.7%	-8.2%	-5.2%	-3.1%
O=C(c1ccc(Cl)cc1)[C@@H]1[C@@H]2C(=O)N(c3cccc4ccccc34)C(=O)[C@@H]2C2c3ccccc3C=NN21 (stereo not given in full)	-7.1%	4.4%	23.8µM*	-11.8%	9.3%	12.0%
COc1ccc(C2CC(c3ccccc3)Oc3c(C)ccc(C(C)C)c32)cc1 (stereo not given)	x	x	x	14.7%	x	x
Cc1sc2nc(-c3ccccn3)[nH]c(=O)c2c1-c1ccccc1	-18.4%	2.9%	18.9µM*	u	-15.4%	-0.2%
O=S(=O)(Nn1cnnc1)c1ccccc1Cl	u	-2.6%	26.7µM*	-3.9%	7.9%	7.5%
CCSc1ncc(Cl)c(C(=O)Nc2ccc(S(=O)(=O)N(C)c3ccccc3)cc2)n1	-7.0%	x	x	27.8%	-2.8%	x
CC(C)c1nnc(NC(=O)CCS(=O)(=O)Cc2ccccc2)s1	0.9%	-0.7%	u	-4.6%	13.9%	2.2%
COc1cc(C(=S)N2CCOCC2)cc(OC)c1OC(=O)Cc1ccc(F)cc1	-3.8%	6.4%	7.52µM*	u	20.8%	1.0%
CC(=O)c1c(C)[nH]c(C(=O)/C(C#N)=C/c2cccc(C)c2)c1C	-2.1%	2.9%	5.97µM*	-24.2%	27.8%	u
CCCCc1ncc(CN2CCC(n3nccc3NC(=O)c3ccccc3OC)CC2)[nH]1	-2.7%	7.3%	23.8µM*	u	-12.4%	-18.3%[0.46 µM]
O=C1C(Cl)=C(Nc2cccc(O)c2)C(=O)N1Cc1ccccc1	-9.7%	-11.8%	26.7µM*	3.2%	-18.7%	14.0%
CC(=O)n1nc(-c2ccc(Cl)cc2)nc1NCc1ccco1	-8.2%	-1.0%	21.2µM*	u	7.9%	-1.4%
Cc1c(Cl)cnn1CC(=O)NC1C(=O)N2C(C(=O)O)=C(CSc3nnnn3C)CSC12 (stereo not given)	1.8%	-0.4%	u	-12.9%	-23.6%	10.4%
CC1CCCC(NC(=O)CCC(=O)c2ccc(F)cc2)C1C (stereo not given)	-3.6%	8.7%	23.8µM*	-18.4%	-4.7%	-1.2%
CC1CCCN(C(=O)COC(=O)C2=COCCO2)C1 (stereo not given)	-3.7%	x	2.1%	5.0%	-0.4%	x
CCc1ccc(NC(=O)CSc2nccn(-c3ccc4c(c3)OCCO4)c2=O)cc1	-2.8%	29.5%	-17.2%	u	2.1%	x
SMILES	GCN5L2 inh	Mito fusion yeast	PLK1 PBD block	VDR inh	GLS inhibitor	PKM2 act
Cc1ccc(S(=O)c2ccc(NC(=O)C3CC3)cc2C#N)cc1 (stereo not given)	-11.6%	2.3%	10.6µM*	70.8µM*	u	8.1%
CCn1cc([N+](=O)[O-])c(C(=O)N2N=C(c3ccccc3)CC2c2ccc([N+](=O)[O-])cc2)n1 (stereo not given)	-4.7%	u	-11.1%	u	0.3%	1.6%
COCC(=O)Nc1ccc(N2CCCC2)c(S(=O)(=O)Nc2ccccc2OC)c1	-7.2%	0.5%	-12.0%	-11.2%	-0.4%	x
c1cc2c3c(c1)c1c(n3CCNC2)CCCC1	-17.4%	x	x	u	x	x
CN(C)c1ccc(C(=C2C=CC(=[N+](C)C)C=C2)c2ccc(N(C)C)cc2)cc1	-20.3%	x	x	39.8µM*	1.7%	x
C=C(C(C)=O)C(O)c1ccccc1 (stereo not given)	x	x	x	-3.4%	x	x
CC(=O)N1CC[n+]2c(-c3ccc(Cl)cc3Cl)csc21	-7.4%	u	u	39.8µM*	3.4%	27.6%
Cc1ccccc1NC(=O)Nc1nc(C(N)C2CCCCC2)cs1 (stereo not given)	x	x	-4.4%	x	-0.4%	x
c1ccc(CNc2ncnc3c2ncn3Cc2ccccc2)cc1	x	x	x	-18.1%	x	x
c1ccc(CNc2cc(-c3cccnc3)ncn2)cc1	-3.2%	x	x	3.7%	x	x
Cc1cc(NC(=O)CSc2nnc(Cn3c(=O)sc4ccccc43)n2-c2ccccc2C)no1	-0.1%	1.8%	-7.6%	0.3%	3.1%	-1.7%
CN(C)C(=O)[C@H]1C[C@@H]1[C@H](NC(=O)OCc1ccccc1)c1ccccc1	x	x	x	x	x	-2.4%
O=C(N/N=C/c1coc2ccc(Cl)cc2c1=O)c1cc(O)cc(O)c1	-2.4%	-3.2%	26.7µM*	-5.6%	u	6.4%
Cc1ccc(-c2nnc3sc(C4COc5ccccc5O4)nn23)cc1 (stereo not given)	-2.9%	-2.8%	-10.4%	1.8%	-4.1%	0.3%
O=C(O)C/C(=C\c1cccc(NC(=O)c2ccccc2Cl)c1)c1nc2ccccc2s1	-12.9%	u	26.7µM*	-26.5%	30.6%	1.4%
O=C(COC(=O)Cn1[nH]c(=O)c2ccccc2c1=O)NNC(=O)c1ccccc1	-4.4%	-4.2%	-7.1%	89.3%	7.8%	x
CN(c1ccccc1C(=O)Nc1cccc([N+](=O)[O-])c1)S(=O)(=O)c1ccccc1	-2.1%	11.8%	-6.2%	-12.3%	1.6%	0.8%
Cc1ccc(S(=O)(=O)N2[C@@H](c3ccc(C(C)(C)C)cc3)C(C(=O)O)=CC[C@H]2c2ccc(Cl)c(Cl)c2)cc1	u	x	26.7µM*	2.3%	-1.9%	x
O=C(O)c1ccc(CCCc2ccccc2)cc1	x	x	-9.2%	0.1%	-11.8%	x
COc1ccc(S(=O)(=O)N2c3ccccc3OCC2CC(=O)O)cc1 (stereo not given)	19.7%	0.8%	21.2µM*	u	7.5%	x
